Bioassay records (PubChem)
Rows were chosen to be rich in hits. Some 3.5% of all compounds tested hit in one or more screens of this group.
PPC-1+TRAIL kill: compounds killing PPC-1 cancer cells with TRAIL present (potentiator screen, no TRAIL-free arm); 0.41% of 220,000 active; AID 1443; cell killing (% activity), % at 4 µM or 5 µM; PPC-1 cells + TRAIL, ATPLite viability luminescence;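 active means cell killing above 50% in the first pass at 4 µM, then a duplicate retest at 5 µM averaging 50% or more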
TWEAK-Fn14 inh: blocks TWEAK-Fn14 interaction in a reporter cell assay; TWEAK-stimulated Fn14 reporter cells, luciferase luminescence, 8 h; inhibition, % at 10 µM; 2% of 360,000 active; AID 1159606; in the data active means inhibition above about 50%
C8 TRAIL sens: sensitizes caspase-8 expressing cells to TRAIL; AID 624354; NB7+C8 cells + TRAIL, ATPlite viability luminescence; inhibition (viability loss, TRAIL sensitization), % at 10 µM; 1% of 360,000 active;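 active means compounds causing at least 50% loss of cell viability in the single-dose screen, relative to plate controls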
TROY signal inh: blocks TROY-dependent signaling in reporter cells; Q293 LMP1-TROYcd NF-kB luciferase reporter, 4 h; inhibition, % at 10 µM; 0.98% of 360,000 active;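 active means compounds whose plate-normalised and pattern-corrected inhibition of the luciferase reporter signal at the single screening dose is 50% or more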
Platelet DG rel: platelet dense granule release activity | human platelet-rich plasma, SFLLRN dense granule ATP release, luminescence | inhibition, %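 (compounds screened at 7.5 µM in platelet-rich plasma)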 | 0.22% of 300,000 active | AID 1663;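 active means mean replicate score, as percent of positive control, at or above 50; inconclusive means mean below 50 but at least one replicate at or above 50; inactive means mean and every replicate below 50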
HSP90 inh: HSP90 refolding inhibition in rabbit reticulocyte lysate. luciferase refolding luminescence, 3 h. inhibition, % at 5.6 µM. 0.91% of 290,000 active. AID 1789;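 active means inhibition above the screen-wide mean plus 3 SD, computed separately per campaign, cut at about 16% in these data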;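 further: inhibitors lower the luminescence because luciferase stays unfolded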
Of the large screens only hits and unclear results are named; the others gave an inactive call; ! = not active in a repeat.

c1ccc(-n2nnnc2Sc2ncnc3sc4c(c23)CCCC4)cc1	TWEAK-Fn14 inh 99.5, TROY signal inh 73.0
CC1=C(O)c2ccccc2C(=O)C1=O	none (no result: PPC-1+TRAIL kill, Platelet DG rel, HSP90 inh)
O=C(N/N=C/c1cn(-c2ccccc2)nc1-c1cccs1)c1ccccc1F	none
O=C(Nc1ccc2c(c1)OCCO2)c1ccco1	TWEAK-Fn14 inh 61
CC(C)c1ccc(/C=N/NC(=O)c2ccc(-n3cnnn3)cc2)cc1	TWEAK-Fn14 inh 65 (no result: PPC-1+TRAIL kill, Platelet DG rel, HSP90 inh)
CCN1CCN(C(=O)C2CCN(C(=O)c3cc4sccc4n3CC)CC2)CC1	none
Cc1cc2c(cc1C)CSC(c1ccc3ccccc3c1O)SC2	none
COc1ccc(C(=O)C(CCCCC(CN(C)C)C(=O)c2ccc(OC)cc2)CN(C)C)cc1 (centres undefined)	none
O=C(c1cnn2c(C(F)(F)F)cc(-c3ccccc3)nc12)N1CCCc2ccccc21	none
COCC(=O)Nc1cc(Cl)ccc1C	none
CCOC(=O)c1cc(NC(=O)NC2CCCCC2)c(C)nc1C	TWEAK-Fn14 inh 109 (no result: PPC-1+TRAIL kill)
Cc1nnc(NC(=O)c2ccc(S(=O)(=O)C(F)F)cc2)s1	C8 TRAIL sens 50.4
Oc1c(C=NCc2ccccc2)sc2ccccc12	HSP90 inh 24
CCC(=O)N(CCC(c1ccc(C)cc1)c1ccco1)Cc1ccco1 (centres undefined)	none
Cc1ccc(/C(N)=N/OC(=O)C23CC4CC(CC(C4)C2)C3)cc1	C8 TRAIL sens 88
O=C(COC(=O)c1ccccn1)c1ccc([N+](=O)[O-])cc1	TWEAK-Fn14 inh 67 (no result: PPC-1+TRAIL kill)
COc1cc(/C=N/NC(=O)COc2cc(C)cc(C)c2)ccc1OS(=O)(=O)c1ccc(C)cc1	TWEAK-Fn14 inh 62
O=C(c1ccccn1)N1CCCC(N2CCN(c3ccc(F)cc3)CC2)C1 (centres undefined)	none (no result: PPC-1+TRAIL kill)
Cc1c2ccccc2cc[n+]1CCCS(=O)(=O)[O-]	none
Cc1ccc2oc(C(F)(F)C(F)F)cc(=O)c2c1	none
CSc1nc(N)n2nc(-c3ccc(Cl)cc3)cc2n1	C8 TRAIL sens 44.9, Platelet DG rel 67.4
CCCCSc1cc(=O)[nH]c(N)n1	none
CC(CC(=O)Nc1ccc2c(c1)c(=O)n(C)n2-c1ccccc1F)c1ccccc1 (centres undefined)	none (no result: PPC-1+TRAIL kill, Platelet DG rel, HSP90 inh)
CC(C)c1ccc(/C=c2\sc3n(c2=O)C(N)=C(C#N)C(c2ccc(C(C)C)cc2)C=3C(N)=O)cc1 (centres undefined)	C8 TRAIL sens 63 (no result: PPC-1+TRAIL kill, Platelet DG rel, HSP90 inh)
O=C(NC(=S)Nc1ccccc1)c1ccc(-c2ccccc2)cc1	PPC-1+TRAIL kill 54
Cc1cccc(Nc2nc3c(s2)CCCC3)c1	none
CC(=O)N[C@H](Cc1c[nH]c2ccccc12)C(=O)O	none (no result: PPC-1+TRAIL kill, HSP90 inh)
COc1ccc(Cn2c(SCc3cc(C)ccc3C)nc3cc(OC)c(OC)cc3c2=N)cc1	C8 TRAIL sens 91.7
Nc1cccc2nsnc12	none
CCCCOc1ccc(C(=O)Nc2ccc(OCC(=O)N3CCOCC3)cc2)cc1	C8 TRAIL sens 70 (no result: PPC-1+TRAIL kill)
CCOCC(=O)Nc1c(C(=O)Nc2ccc3c(c2)OCCO3)oc2ccccc12	none
COc1cc(/C=N/NC(=O)C(=O)NCc2ccco2)cc(Cl)c1O	none
COc1ccc(S(=O)(=O)N2CCCCCC2)cc1C(=O)NCc1cccs1	none (no result: PPC-1+TRAIL kill, Platelet DG rel, HSP90 inh)
N#CC1(NC(=O)Cn2ncc(Cl)c(Cl)c2=O)CCCCC1	TWEAK-Fn14 inh 77.7, C8 TRAIL sens 92.8, TROY signal inh 55.3 (no result: PPC-1+TRAIL kill, HSP90 inh)
Cc1ccc(-c2cc(-c3ccccc3)no2)cc1	TWEAK-Fn14 inh 60, C8 TRAIL sens 55 (no result: PPC-1+TRAIL kill, HSP90 inh)
Cc1ccc(N(CC(=O)Nc2ccc3c(c2)OCCO3)S(=O)(=O)c2c(C)noc2C)cc1	none
Nc1nc(SCc2ccccc2)c2ncn(C3OC(CO)C(O)C3O)c2n1 (centres undefined)	none (no result: PPC-1+TRAIL kill, Platelet DG rel, HSP90 inh)
Cc1ccc(N2CCN(C(=O)C(=O)c3cccc([N+](=O)[O-])c3)CC2)cc1	none (no result: PPC-1+TRAIL kill, TWEAK-Fn14 inh, TROY signal inh, Platelet DG rel, HSP90 inh)
NC(C(=O)O)C1ON=C(Cl)C1O (centres undefined)	C8 TRAIL sens 77.6 (no result: PPC-1+TRAIL kill, Platelet DG rel, HSP90 inh)
CCCCC(NC(=O)c1ccc(C#N)cc1)C(=O)NCCC (centres undefined)	none (no result: PPC-1+TRAIL kill, Platelet DG rel, HSP90 inh)
CCSc1nc2ccccc2n1C(=O)/C=C/c1ccc(OC)c(OC)c1	TWEAK-Fn14 inh 99.6
COc1ccc(O)c(/C=N/n2c(-c3ccco3)csc2=Nc2cccnc2)c1	none
O=C(O)c1ccc2oc(=O)c(S(=O)(=O)c3ccc(F)cc3)cc2c1	none (no result: PPC-1+TRAIL kill)
O=C(c1ccc(Cl)cc1)N1CCCCC(Sc2nnc(-c3ccc4c(c3)OCO4)o2)C1=O (centres undefined)	TWEAK-Fn14 inh 97.6, C8 TRAIL sens 68.7, TROY signal inh 57.8, HSP90 inh 30.9
Cc1cccc(C)c1NC(=O)CN(C)C(=O)Cc1cccc(C(F)(F)F)c1	TWEAK-Fn14 inh 55 (no result: PPC-1+TRAIL kill)
N#CC1(c2ccc(NC(=O)c3ccccc3)cc2)CCCC1	C8 TRAIL sens 54
Cc1ccc(S(=O)(=O)NCc2ccccc2)cc1C(=O)NC(C)c1ccc(S(N)(=O)=O)cc1 (centres undefined)	none (no result: PPC-1+TRAIL kill, Platelet DG rel, HSP90 inh)
CC(C)N=c1scc(-c2cccs2)n1/N=C/c1ccc(O)c(O)c1O	TWEAK-Fn14 inh 54.3 (no result: Platelet DG rel)
CC(=O)Nc1ccc(C(=O)COC(=O)CCc2ccccc2)c(F)c1	none (no result: PPC-1+TRAIL kill, Platelet DG rel, HSP90 inh)
COc1ccc(-c2ccc(SCC(=O)N3c4ccccc4CC3C)nn2)cc1OC (centres undefined)	TWEAK-Fn14 inh 63
COc1ccc2cc(-c3cc(C(=O)OCC(=O)NC4CCS(=O)(=O)C4)c4ccccc4n3)ccc2c1 (centres undefined)	PPC-1+TRAIL kill 95, C8 TRAIL sens 92
O=C(NC1=C(NC2CCS(=O)(=O)C2)C(=O)c2ccccc2C1=O)c1ccccc1 (centres undefined)	TWEAK-Fn14 inh 92, C8 TRAIL sens 52, TROY signal inh 56
CN(C)S(=O)(=O)c1ccc(Nc2nc(C3CC3)nc3c2nnn3Cc2ccccc2Cl)cc1	TWEAK-Fn14 inh 87.4
CCOc1cc(/C=N/NC(N)=O)cc(Br)c1OCC(=O)Nc1cccc2ccccc12	none
Cc1cnc2c(c1)C(=O)c1ccccc1-2	none (no result: PPC-1+TRAIL kill)
Cc1ccc2c(c1)C1CN(C)CCC1N2C(=O)COc1ccc(N(C)C(=O)c2ccccc2)cc1 (centres undefined)	none
CCC(C)Nc1nc(-c2cccc(OC)c2O)nc2ccccc12 (centres undefined)	TWEAK-Fn14 inh 64, TROY signal inh 60 (no result: PPC-1+TRAIL kill)
O=C(CCCc1nc(-c2ccccc2Cl)no1)NC1CCCC1	TWEAK-Fn14 inh 92, TROY signal inh 52 (no result: PPC-1+TRAIL kill)
CC(C)/C=C(/C(=O)c1ccc(Cl)cc1Cl)n1cncn1	TWEAK-Fn14 inh 61.5 (no result: PPC-1+TRAIL kill)
O=C(NC(=S)N1CCc2ccccc21)c1ccccc1	C8 TRAIL sens 51
C[C@@H](C(=O)N[C@@H](Cc1c[nH]c2ccccc12)C(=O)O)n1nnc2ccccc2c1=O	TWEAK-Fn14 inh 72
Cn1ccc2c(N3CCCCC3)cc3c(c21)C1CCC3O1 (centres undefined)	none (no result: PPC-1+TRAIL kill, Platelet DG rel, HSP90 inh)
CC(=O)/C=C(/C)NC(Cc1c[nH]c2ccccc12)C(=O)O (centres undefined)	TROY signal inh 51!
C=CCN=C1NN=C(c2cc(C)n(CC=C)c2C)CS1	C8 TRAIL sens 52
